Experimental data taken from PubChem BioAssay.
Potency and affinity values are given separately. Active and inactive are the calls of the source.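 Rule for the calls: active = a fitted half-maximal concentration no higher than twice the top valid tested dose, with signal falling as cells die; inconclusive = flat curve between -70% and -30%, or poor fit; inactive = the rest, including signal rising instead of falling.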

Test: HeLa cell cytotoxicity, dose response, cytotoxicity control, ATP luminescence, cherry-pick samples (AID 687004)
Settings: HeLa viability, ATP luminescence (CellTiter-Glo), 48 h; series mostly up to 26 µM
With `CC(C)CC#Cc1cnc2c(c1)C(=O)N([C@@H](C)CO)C[C@H](C)[C@H](CN(C)C(=O)c1ccc3c(c1)OCO3)O2` the outcome was “inactive”.
In the case of `COc1ccc(NC(=O)CSc2ncnc3c2cnn3Cc2ccccc2)cc1`, the outcome was “inactive”.
In the case of `CCC(=O)N1CCC1(C)C(=O)Nc1ccc(C)c(C)c1` (stereo not drawn), the outcome was “inactive”.
For `CCOC(=O)CNC(=O)CSc1ncnc2c1cnn2-c1ccc(Cl)cc1`, the outcome was “inactive”.
With `Cc1cc(C(=O)Nc2cccc3c2O[C@@H](CN(C)S(=O)(=O)c2ccccc2)[C@@H](C)CN([C@@H](C)CO)C3=O)n(C)n1` the outcome was “inactive”.
In the case of `Cc1ccc(N2C(=O)CC(N3CCN(c4ccc(F)cc4)CC3)C2=O)c(C)c1` (stereo not drawn), the outcome was “inactive”.
In the case of `CCC(C)N(C(=O)CSc1ncnc2c1cnn2-c1ccccc1)C1CCS(=O)(=O)C1` (stereo not drawn), the outcome was “inactive”.
With `CCC(=O)N1[C@H](CN(C)C(C)=O)[C@@H](c2ccc(C3=CCCCC3)cc2)[C@@H]1CO` the outcome was “inactive”.
